# HADH2 inh = qHTS Assay for Inhibitors of HADH2 (Hydroxyacyl-Coenzyme A Dehydrogenase, Type II) | 3-hydroxyacyl-CoA dehydrogenase type-2 (Homo sapiens), Q99714 | recombinant HADH2, NADH fluorescence, beta-hydroxybutyryl-CoA | Potency, µM (top dose mostly 57.1 µM), for inactives: top-dose activity change, negative = inhibition, most hits filed as inhibitors | 73,000 tested, 3.4% active | AID 886, 2007; also: potency is read from the fitted curve at half-maximal effect; % is scaled to controls: 0 for no effect and ±100 for the full control effect; nearly all actives have a fitted effect of over 60% in size
# Target sequence (Q99714 whole entry, looked up, one chain of several): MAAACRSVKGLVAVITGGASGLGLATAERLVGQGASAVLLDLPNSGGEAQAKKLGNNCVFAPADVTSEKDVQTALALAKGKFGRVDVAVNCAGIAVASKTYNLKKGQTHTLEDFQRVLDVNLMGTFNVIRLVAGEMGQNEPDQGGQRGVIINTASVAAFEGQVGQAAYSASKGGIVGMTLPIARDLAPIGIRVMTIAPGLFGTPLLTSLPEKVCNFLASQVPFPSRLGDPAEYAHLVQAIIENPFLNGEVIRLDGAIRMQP
#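 20 nM HADH2 + cpd, 15 min RT; add 1 mM NAD+/90 uM beta-hydroxybutyryl-CoA; kinetic fluorescence 360/450 nm, 4 min. Tris-HCl pH 9.0, 0.01% Tween-20.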
# AID923 = qHTS Assay for Allosteric/Competitive Inhibitors of Caspase-1: Spectroscopic Profiling in AFC Spectral Region; compound fluorescence, AFC spectral region (405/520 nm); Potency, µM (titrated, usually from 57.5 µM), for the others: at the top dose fluorescence increase, most hits filed as activators; 75,000 tested, 1.1% active; also: potency is read from the fitted curve at half-maximal effect; 0% is about no effect
#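 Compound autofluorescence profiled at 405 nm ex/520 nm em during kinetic caspase 1 run (50 nM enzyme, 5 uM Ac-WEHD-AFC, HEPES pH 7.5, 10 mM DTT). Titration up to 57 uM; baseline from regression intercept, normalized to AFC standard curve.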
# HSD17B inh = qHTS Assay for Inhibitors of HSD17B4, hydroxysteroid (17-beta) dehydrogenase 4. recombinant HSD17B10, NADH fluorescence kinetic. Potency, µM (top dose mostly 57.1 µM), without a hit: at the top dose activity change, negative = inhibition, actives largely listed as inhibitors. 75,000 tested, 7.6% active;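 also: the protocol describes HADH2 (HSD17B10) and not the HSD17B4 of the title; potency is read from the fitted curve at half-maximal effect; % is scaled to controls: 0 for no effect and ±100 for the full control effect; nearly all actives have a fitted effect of over 70% in size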
#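 His-tagged E. coli-expressed HADH2 at 20 nM in 100 mM Tris-HCl pH 9.0 with 0.01 % Tween-20, preincubated 15 min with compound at room temperature. Reaction with 1 mM NAD+ and 90 uM beta-hydroxybutyryl coenzyme A; NADH fluorescence (360/450 nm) read kinetically over 4 min, last minus first point.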
# GBA mod = Glucocerebrosidase; Lysosomal acid glucosylceramidase (Homo sapiens), P04062; purified enzyme, resorufin glucoside fluorescence (screen aimed at inhibitors), 20 min; Potency, µM; 48,000 tested, 1.1% active; AID 360, 2006; in the data active = potency below about 15 µM; inconclusive = mostly about 16 µM to 33 µM;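 also: potency is read from the fitted curve at half-maximal effect; the screen sought inhibitors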
#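 Compounds titrated against 0.2 nM normal enzyme, 30 uM resorufin beta-D-glucopyranoside substrate, citrate/phosphate buffer with taurocholate and tween-20, pH 5.9. Reaction ran 20 min at room temperature; fluorescence (Ex 548/Em 600) gave AC50.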
# A350 fluor = qHTS Assay for Spectroscopic Profiling in A350 Spectral Region; Compound autofluorescence, 340/450 nm, Alexa 350 dye-equivalents; active compounds read high; max dye-equivalent concentration, M; 59,000 tested, 11% active; in the data active = max dye-equivalent concentration above about 10 nM; inconclusive = mostly about 1.1 nM to 9.6 nM
# 4MU fluor = qHTS Assay for Spectroscopic Profiling in 4-MU Spectral Region | 59,000 tested, 11% active | compound autofluorescence, 340/450 nm, 4-MU equivalents; active compounds read high | max dye-equivalent concentration, M; in the data active = max dye-equivalent concentration above about 10 nM; inconclusive = mostly about 1.1 nM to 9.6 nM
#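 Intrinsic fluorescence at 340/450 nm (ex/em) was read after 15 min at room temperature in pH 8.0, 100 mM Tris. Each compound concentration expressed as 4-MU-equivalent concentration from a six-point 4-MU standard series on each plate.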
# The depositor's hits bear a star; i = inactive; ? = inconclusive; nt = no result given; ! = a repeat was not active; [ ] = dose if it differs, or a comment. In the library only some 13% were active in any assay of this set; here they are far more common. Unless noted, calls follow the shape of the dose curve; as a rule, active = well fitted curve in the direction sought with a large enough effect; inconclusive = small, poorly fitted or top-dose-only effect, or another doubt; inactive = no such curve, though single readings can be large; an effect the other way counts as inactive or inconclusive.
SMILES,HADH2 inh,AID923,HSD17B inh,GBA mod,A350 fluor,4MU fluor
CC(=O)N1CCN(c2ccc(NCc3ccccc3)cc2)CC1,3%,0%,-29%,13*,i,i
CN(C)Cc1ccccc1-c1cc(N(C)C)ncn1,-13%,-1%,-3%,nt,i,i
O=c1[nH]c2ccccc2cc1-c1noc(-c2cccnc2)n1,-26%,2%,7.9µM*,>77,2.8e-07M*,3e-07M*
N#C[C@@H](Cc1ccc(O)c(O)c1)C(=O)N1CCc2ccccc21,?,-2%,20µM*,nt,?,?
O=C(CCNS(=O)(=O)c1cccc2nsnc12)NC1CCN(Cc2ccccc2)CC1,-5%,3%,-5%,>77,i,i
COc1ccc2c(Cc3c4ccccc4cc4ccccc34)cncc2c1O,-24%[11.4 µM],18%[11.5 µM],28%[11.4 µM],nt,?,i
COCC(=O)Nc1c(I)c(C(=O)NC[C@@H](O)CO)c(I)c(C(=O)N(C)C[C@@H](O)CO)c1I,20%[25.6 µM],-2%[25.7 µM],-12%[25.6 µM],nt,i,i
Cc1cc(=O)oc2cc(OCC(=O)NCCc3nc4ccccc4[nH]3)ccc12,-25%,2%,?,nt,nt,nt
CCCc1cc2c(n1Cc1ccc(OC)cc1)C(C)C1CN(C(=O)c3ccccc3)C(C)(C(=O)OC)C21 (centres undefined),-5%,1%,-2%,nt,nt,nt
CC(=O)NS(=O)(=O)c1ccc(N)cc1,0%,-5%,2%,nt,2.6e-08M*!,2.3e-08M*!
CCOC(=O)c1cnc(N(C)C)nc1SC(=N)N,?,-1%[11.5 µM],-9%[11.4 µM],nt,i,i
CCC(=O)N(Cc1cc2cc(OC)ccc2[nH]c1=O)c1cc(C)ccc1C,-13%,0%,16µM*,>77,1.5e-07M*,1.7e-07M*
Cc1cccc(NC(=O)c2cc(N3CCOCC3)nc3ccccc23)c1,nt,nt,nt,nt,1.1e-07M*,9.3e-08M*
Cc1ccc2c(c1)c(C)c(C)n2CC(O)CN1CCCCC1C (centres undefined),?,0%,?,nt,nt,nt
CCn1c(SCc2c(F)cccc2Cl)nnc1-c1ccco1,7%,-2%,3%,?,i,i
O=C(Nc1nc2ccccc2n1CCOc1ccccc1)c1ccco1,5%,-3%,-9%,>77,i,i
COc1ccc(-n2c(SCC(=O)N3CCCC3)nc3c([nH]c4ccccc43)c2=O)cc1,-2%,-1%,-3%,nt,nt,nt
Cc1ccc(Nc2nc(N)nc(CN3CCN(c4ccccc4)CC3)n2)cc1Cl,1%,0%,-5%,4.2*,i,i
COc1ccc2oc(=O)c(C(=O)N3CCN(c4ccccc4C)CC3)cc2c1,13%,3%,?,>77,2.6e-08M*,2.4e-08M*
Oc1ccccc1-c1nnc(-c2ccc(C(F)(F)F)cc2)o1,7%,2%,32µM*,>77,i,i
COc1ccccc1CN1CCC2(CC1)CCN(C(=O)c1csnn1)CC2,-8%,0%,6%,nt,2.7e-08M*,2.4e-08M*
CCOCCCn1c(=S)[nH]c2cc(C(=O)NCCN(CC)CC)ccc2c1=O,4%,0%,-11%,>77,?,?
C[C@H](NC(=O)/C(C#N)=C/c1ccc(O)c(O)c1)c1ccccc1,16µM*!,-3%,?,nt,?,?
COc1ccc(N2CCN(C(=O)CSc3nnc(C)c(=O)[nH]3)CC2)cc1,?,-1%,-26%,>77,2.1e-08M*,1.9e-08M*
COCCN(Cc1cc2ccccc2[nH]c1=O)C(=O)c1ccccc1OC,-11%,0%,?,>77,1.4e-08M*,1.2e-08M*
Cc1nc(N2CCOCC2)c2nc(-c3ccccc3)n(CCN3CCCCC3)c2n1,10%,-2%,25µM*,nt,nt,nt

# Bioassay records: PubChem BioAssay, National Center for Advancing Translational Sciences (NCATS)
